CYP2C19 inh: blockers of cytochrome P450 2C19 activity – biochemical, luminescence, ADME assay, primary screen; P33261; CYP2C19 Supersomes, luciferin-H EGE luminescence, 30 min; inhibition, % at 5 µM; 96,000 tested, 21% active; AID 778, 2007;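 active means CYP2C19 inhibition above a set limit at 5 µM in the primary screen, cut at about 50% in these data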;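 further: plate controls were negative control wells for no effect and 2.5 mM tranylcypromine positive control for full effect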
CYP2C9 inh: blockers of cytochrome P450 2C9 activity – biochemical, luminescence, ADME assay, primary screen. P11712. CYP2C9 Supersomes, luciferin-H conversion. inhibition, % at 5 µM. 96,000 tested, 20% active. AID 777, 2007;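 active means blocking of liver enzyme CYP2C9 beyond about 50% at 5 µM, limit read from the data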
Target sequence (P11712 whole entry, looked up): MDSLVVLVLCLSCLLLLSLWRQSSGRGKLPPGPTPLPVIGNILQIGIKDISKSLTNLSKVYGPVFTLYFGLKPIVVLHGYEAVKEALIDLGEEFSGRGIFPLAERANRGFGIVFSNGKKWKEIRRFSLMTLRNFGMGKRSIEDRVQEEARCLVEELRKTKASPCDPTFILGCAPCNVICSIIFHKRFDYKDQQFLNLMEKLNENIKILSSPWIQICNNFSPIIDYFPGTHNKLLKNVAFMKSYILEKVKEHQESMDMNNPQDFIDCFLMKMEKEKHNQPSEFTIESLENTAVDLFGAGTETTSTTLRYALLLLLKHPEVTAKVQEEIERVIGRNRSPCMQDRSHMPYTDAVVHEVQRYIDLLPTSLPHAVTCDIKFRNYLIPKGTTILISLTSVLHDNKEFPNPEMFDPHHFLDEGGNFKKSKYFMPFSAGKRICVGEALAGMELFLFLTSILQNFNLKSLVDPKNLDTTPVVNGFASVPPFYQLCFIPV
PostGolgi yeast: phenotypic screen on post-Golgi transport, primary screen. 98,000 tested, 0.9% active. inhibition, % at 10 µM. AID 739, 2007. post-Golgi transport phenotypic cell assay;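 further: yeast cells grown in 1536-well plates; yeast grown about 18 h at 30C before absorbance read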
PostGolgi ctrl: growth inhibition of yeast control strain, primary screen, counter-screen for post-Golgi transport modulator project; inhibition, % at 10 µM; 98,000 tested, 5% active; efflux-deficient yeast background strain, growth absorbance A615, 16 h
CYP2C9 activ: human CYP2C9 activators, primary screen, biochemical, luminescence; AID 1024, 2008; activation factor at 5 µM; recombinant CYP2C9, luciferin-H conversion; stronger effect = higher value; factor 1 = untreated enzyme, 0 = blocked; Cytochrome P450 2C9 (Homo sapiens), P11712; 96,000 tested, 1.4% active;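 active means activation factor of 2 or more for CYP2C9 at a 5 µM dose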;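 further: 0 = sulfaphenazole-blocked wells and 1 = vehicle-only wells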
CYP2C19 act: human CYP2C19 activators, primary screen, biochemical, luminescence; 96,000 tested, under 10 active; Cytochrome P450 2C19 (Homo sapiens), P33261; activation factor at 5 µM; recombinant CYP2C19, luciferin-H EGE luminescence; stronger effect = higher value; 0 = fully inhibited enzyme, 1 = untreated enzyme; AID 1025, 2008;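 active means activation factor of at least 2 at 5 µM in the primary screen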;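 further: 0 = wells with 2.5 mM tranylcypromine and 1 = vehicle-only wells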
Starred values were filed as active, the others as inactive; · = no result shown. An excerpt weighted towards active compounds, which were near 32% of everything screened. Unless noted, no stated cut-off is given here; in the data, active means inhibition above about 30%; inactive means the rest.

SMILES	CYP2C19 inh	CYP2C9 inh	PostGolgi yeast	PostGolgi ctrl	CYP2C9 activ	CYP2C19 act
COc1cc(CNCCO)ccc1OCC(=O)Nc1ccc(Br)cc1	19	14	-2	10	0.9	0.8
CCC1Oc2ccc(C)cc2N(CC(=O)NCc2cccc(OC)c2)C1=O (stereo not given)	94*	14	15	33*	0.9	0.1
CC(=O)C1=C(C)OC(N)=C(C#N)C1c1ccco1 (stereo not given)	36	-4	-7	3	1	0.6
O=C(Nc1cc(C(F)(F)F)ccc1N1CCCC1)c1ccc2c(c1)OCO2	69*	77*	-4	-2	0.2	0.3
COc1ccc(-c2csc(Cc3nnc(N4CCOCC4)n3-c3ccccc3)n2)cc1	-18	12	-2	5	0.9	1.2
O=C(NCCC1=CCCCC1)C1CCCN(c2nc3ccccc3o2)C1 (stereo not given)	45	51*	-6	3	0.5	0.6
COc1cc2c(cc1OC)C(c1ccc(-c3ccccc3Cl)o1)=NCC2	32	62*	21	11	0.4	0.7
CSc1nnc2c(n1)OC(C)N(C(=O)c1ccccc1)c1ccccc1-2 (stereo not given)	24	54*	10	-8	0.5	0.8
CCOc1ccc2nc(NC(=O)CSC3=NCCS3)sc2c1	20	25	-1	3	0.7	0.8
CNC(=O)CC1C(=O)N(C)C(=S)N1NC(=O)c1ccc(Cl)cc1 (stereo not given)	3	-2	2	4	1	1
Nc1ccc(C(=O)OCCCc2nc3ccccc3[nH]2)cc1	51*	19	·	·	0.8	0.5
CC1CCCN(C(=O)COC(=O)c2ccc[nH]c2=O)C1 (stereo not given)	8	0	5	-7	1	0.9
O=C(CN1CCOCC1)Nc1scc(-c2ccccc2)c1C(=O)N1CCOCC1	25	32	-5	10	0.7	0.8
NC(=O)Cc1cn(-c2ncc(C(F)(F)F)cc2Cl)c2ccccc12	48	49	25	5	0.5	0.5
O=C(Cc1cc(=O)oc2cc(O)ccc12)NCC1CCC(C(=O)O)CC1 (stereo not given)	-13	-10	12	11	1.1	1.1
CC(=O)c1sc(NC(=O)c2cc3c(C)nn(-c4ccccc4)c3s2)nc1C	2	8	-3	0	0.9	1
CCOc1ccc(CCNC(=O)C2CCN(c3nnc(-n4cccc4)s3)CC2)cc1	-9	18	-8	-1	0.8	1.1
CC1Cc2ccccc2N1C(=O)CSc1nnc(-c2ccccc2)c(-c2ccccc2)n1 (stereo not given)	85*	100*	0	23	0	0.2
CC(=O)C1=C(O)C(=O)N(CCCO)C1c1ccccc1 (stereo not given)	-3	-43	-7	-3	1.4	1
Cc1cccc(-c2noc(CCCOc3ccc(Cl)cc3Cl)n2)c1	30	39	-4	2	0.6	0.7
CCN(CCO)c1cc(Cl)nc(SC)n1	-7	-90	17	0	1.9	1.1
COC(=O)c1ccc(NC(=O)Cc2ccccc2)cc1	83*	70*	0	5	0.3	0.2
CC(=O)N(C)c1ccc(NS(=O)(=O)Cc2ccccc2)cc1	6	-1	2	-9	1	0.9
CC(CCc1ccccc1)NC(=O)C1CCN(C(=O)c2sccc2-n2cccc2)CC1 (stereo not given)	72*	78*	-3	16	0.2	0.3
O=C(C(Cc1ccccc1)n1cccc1)N1CCN(c2cccc(Cl)c2)CC1 (stereo not given)	82*	70*	14	20	0.3	0.2
SMILES	CYP2C19 inh	CYP2C9 inh	PostGolgi yeast	PostGolgi ctrl	CYP2C9 activ	CYP2C19 act
O=C(NC1CCCCCCC1)C1CCN(c2nc3ccccc3o2)CC1	36	29	5	66*	0.7	0.6
CC(=O)Nc1ccc(NC(=O)CSC2=NCCS2)cc1	55*	81*	14	1	0.2	0.4
Cc1ccc(Cl)cc1NC(=O)CC(O)(C(F)(F)F)C(F)(F)F	75*	37	9	28	0.6	0.3
CC1Cc2ccccc2N1C(=O)CSc1nnnn1C1CCCC1 (stereo not given)	26	58*	3	-5	0.4	0.7
CN=C1SC(CC(=O)NCCc2ccc(OC)c(OC)c2)C(=O)N1C (stereo not given)	-19	-27	21	-8	1.3	1.2
CCN(CC)S(=O)(=O)c1ccc2c(c1)nc(SCC(=O)NC1CC1)n2-c1ccccc1OC	21	75*	4	1	0.2	0.8
CC(=O)N(c1ccc(Cl)cc1)c1c[nH]c2ccccc12	92*	70*	9	9	0.3	0.1
CCOC(=O)c1c(NC(=O)CSc2nnc(CNC(=O)c3ccco3)n2C)sc2c1CCC2	2	70*	-2	26	0.3	1
O=C(Cn1nnc2c(sc3nc4c(c(-c5ccccc5)c32)CCC4)c1=O)c1ccccc1	-13	6	4	3	0.9	1.1
Cc1ccc2nc(/C(C#N)=C\c3ccc([N+](=O)[O-])o3)[nH]c2c1	10	7	103*	99*	0.9	0.9
Cc1onc(-c2c(F)cccc2Cl)c1C(=O)N1CCc2ccccc21	63*	40	-12	17	0.6	0.4
COc1ccccc1N1CCN(CCC(=O)Nc2ccc3c(c2)OCO3)CC1	54*	65*	-5	0	0.4	0.5
CSc1nc(-c2ccco2)nn1S(=O)(=O)c1ccc(C)cc1	68*	70*	-9	0	0.3	0.3
N#CCSc1nc2c(sc(=S)n2Cc2ccco2)c(=O)n1-c1ccc(F)cc1	64*	71*	4	13	0.3	0.4
CC(C)CC(NC(=O)C1CCC(C)CC1)C(=O)N1CCN(c2ccccn2)CC1 (stereo not given)	81*	62*	-1	18	0.4	0.2
CC(NC(=O)Cn1cnc([N+](=O)[O-])n1)c1ccccc1 (stereo not given)	2	17	2	-10	0.8	1
COc1cc(NS(=O)(=O)c2ccc(NC(=O)c3ccco3)cc2)nc(OC)n1	1	8	-6	35*	0.9	1
COc1cccc(C2c3c(oc4ccc(Cl)cc4c3=O)C(=O)N2c2cc(C)on2)c1OC (stereo not given)	26	29	-5	10	0.7	0.7
N#C/C(=C\c1ccc(Cl)cc1)c1nc2ncccc2[nH]1	15	61*	27	48*	0.4	0.9
Cc1cc(SCC(N)=O)nc(SCC(=O)c2ccccc2)n1	20	4	24	8	1	0.8
COc1ccc(NC(=O)CCN2CCN(S(=O)(=O)c3cc(Cl)ccc3Cl)CC2)cc1	91*	15	-5	20	0.8	0.1
O=C(c1ccc2nc(N3CCCCC3)sc2c1)N1CCN(c2ccccn2)CC1	43	37	·	·	0.6	0.6
COc1ccc2c(c1)c1nc3ccccc3nc1n2CC(=O)OC(C)C	6	2	-5	1	1	0.9
Cc1ccc2nc(SCc3ccc([N+](=O)[O-])cc3)[nH]c2c1	·	·	0	5	·	·
COc1ccccc1C1(O)CCN(C(=O)c2cccs2)CC1	18	54*	7	14	0.5	0.8
